{"source": "paper PMC4336329", "about": "(PLoS ONE, 2015)", "note": "About 14,000 (4.5%) of roughly 310,000 compounds showed an effect of 50% or more. Effects have a minus sign here. Shown is part of a subset that was picked to be rich in strong results.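 Further: peak tail current of the secondary pulse compared with the same well before compound.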"}
{"target": "human ether-à-go-go-related gene (hERG) potassium channel (human, UniProt Q12809)", "sequence (Q12809 whole entry, looked up)": "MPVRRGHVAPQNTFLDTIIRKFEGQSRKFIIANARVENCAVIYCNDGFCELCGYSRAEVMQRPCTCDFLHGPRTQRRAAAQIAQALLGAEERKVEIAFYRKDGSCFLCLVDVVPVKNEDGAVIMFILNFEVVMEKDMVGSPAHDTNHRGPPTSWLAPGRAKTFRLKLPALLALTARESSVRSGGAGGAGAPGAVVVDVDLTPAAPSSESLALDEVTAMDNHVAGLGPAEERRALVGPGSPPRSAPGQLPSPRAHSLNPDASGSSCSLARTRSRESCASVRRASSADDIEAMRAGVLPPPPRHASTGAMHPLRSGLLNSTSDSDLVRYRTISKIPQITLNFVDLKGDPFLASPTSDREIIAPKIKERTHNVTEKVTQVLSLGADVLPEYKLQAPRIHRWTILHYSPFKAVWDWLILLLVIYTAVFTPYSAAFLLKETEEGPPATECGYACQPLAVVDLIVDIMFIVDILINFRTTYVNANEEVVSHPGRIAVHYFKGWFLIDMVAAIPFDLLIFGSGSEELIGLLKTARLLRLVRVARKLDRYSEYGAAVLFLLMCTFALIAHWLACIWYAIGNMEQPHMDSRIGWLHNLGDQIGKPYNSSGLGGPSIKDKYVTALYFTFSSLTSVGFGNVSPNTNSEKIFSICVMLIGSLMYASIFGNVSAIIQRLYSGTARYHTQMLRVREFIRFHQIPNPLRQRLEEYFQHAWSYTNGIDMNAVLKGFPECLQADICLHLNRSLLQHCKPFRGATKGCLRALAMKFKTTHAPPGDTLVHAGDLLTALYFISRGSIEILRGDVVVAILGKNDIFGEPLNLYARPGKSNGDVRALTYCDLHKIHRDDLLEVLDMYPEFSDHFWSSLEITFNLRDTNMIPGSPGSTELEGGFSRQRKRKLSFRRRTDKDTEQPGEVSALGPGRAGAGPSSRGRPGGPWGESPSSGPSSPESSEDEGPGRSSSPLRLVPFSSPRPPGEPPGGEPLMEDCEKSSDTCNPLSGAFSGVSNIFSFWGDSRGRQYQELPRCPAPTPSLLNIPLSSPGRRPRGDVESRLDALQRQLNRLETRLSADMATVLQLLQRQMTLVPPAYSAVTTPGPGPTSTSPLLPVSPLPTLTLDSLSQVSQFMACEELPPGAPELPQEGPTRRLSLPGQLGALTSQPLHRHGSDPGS", "test": "primary screen, population patch clamp on CHO cells stably expressing hERG; higher = less effect of the substance", "units": {"hERG current change (%, negative = inhibition) at 10uM": "%"}}
{"molecule": "Cn1nnnc1SCC(=O)N1CCN(c2ccccc2)CC1", "hERG current change (%, negative = inhibition) at 10uM": 12.4}
{"molecule": "CCc1ccc(N/C(N)=N/c2nc(CSc3ccccn3)cc(=O)[nH]2)cc1", "hERG current change (%, negative = inhibition) at 10uM": 3.29}
{"molecule": "CCCCSc1nc(C)cc(NC(=S)Nc2ccc(OC)cc2)n1", "hERG current change (%, negative = inhibition) at 10uM": -25.4}
{"molecule": "CCN1CCN(c2ccc(S(=O)(=O)N3CCCCC3)cc2NC(=O)c2cccc(C)c2[N+](=O)[O-])CC1", "hERG current change (%, negative = inhibition) at 10uM": -28.8}
{"molecule": "O=C(c1ccc2c3c(cccc13)CC2)C1CCCN(Cc2ccc(OCCO)cc2)C1", "note": "(centres unmarked)", "hERG current change (%, negative = inhibition) at 10uM": -70.4}
{"molecule": "CCCCn1c2c(c(=O)n(C)c1=O)C(c1ccc(OC)cc1)N1CCCCCC1=N2", "note": "(centres unmarked)", "hERG current change (%, negative = inhibition) at 10uM": -21.9}
{"molecule": "COc1ccccc1CNC(=O)CCS(=O)(=O)Cc1ccc(C)cc1", "hERG current change (%, negative = inhibition) at 10uM": 11.3}
{"molecule": "O=C(Cn1cccc1C(=O)c1ccccc1)NCCCN1CCOCC1", "hERG current change (%, negative = inhibition) at 10uM": 13.4}
{"molecule": "O=C(Nc1cccc(O)c1)c1cc(-c2ccc3c(c2)OCO3)on1", "hERG current change (%, negative = inhibition) at 10uM": 11.3}
{"molecule": "Cc1cc(C)cc(N(C(=O)c2cc3ccccc3oc2=O)C2C=CS(=O)(=O)C2)c1", "note": "(centres unmarked)", "hERG current change (%, negative = inhibition) at 10uM": -55.4}
{"molecule": "COC(=O)c1cc(S(=O)(=O)NCC2CCN(CCc3cccs3)CC2)cn1C", "hERG current change (%, negative = inhibition) at 10uM": -49.6}
{"molecule": "CCC(C(=O)NCCN1CCOCC1)n1c2ccccc2c2nc(=O)cc(C)n21", "note": "(centres unmarked)", "hERG current change (%, negative = inhibition) at 10uM": 23.1}
{"molecule": "O=C(NC1CCCCC1)N1CCCC(c2nc(-c3cccs3)no2)C1", "note": "(centres unmarked)", "hERG current change (%, negative = inhibition) at 10uM": -10.5}
{"molecule": "COc1ccc(N2CCN(CC(O)COCc3ccccc3)CC2)cc1.Cl", "note": "(centres unmarked)", "hERG current change (%, negative = inhibition) at 10uM": -25.2}
{"molecule": "CC(NC(=O)/C=C/c1cnc2ccccc2n1)C12CC3CC(CC(C3)C1)C2", "note": "(centres unmarked)", "hERG current change (%, negative = inhibition) at 10uM": -10.1}
{"molecule": "Cc1nc2c(cc1C(=O)N/N=C/c1ccc([N+](=O)[O-])cc1)c(=O)n(C)c(=O)n2C", "hERG current change (%, negative = inhibition) at 10uM": -12}
{"molecule": "COc1ccccc1NC(=S)NCC1CCCO1", "note": "(centres unmarked)", "hERG current change (%, negative = inhibition) at 10uM": 8.94}
{"molecule": "O=C(Nc1ccc(CN2CCOCC2)cc1)c1cc(Cl)ccc1Cl", "hERG current change (%, negative = inhibition) at 10uM": 0.807}
{"molecule": "OC(CNCCNc1ncccc1C(F)(F)F)COc1ccc(F)cc1", "note": "(centres unmarked)", "hERG current change (%, negative = inhibition) at 10uM": -72}
{"molecule": "Cc1ccc(NC(=O)CSc2nc3ccccc3c3nc(CCn4cncc4C)nn23)c(C)c1", "hERG current change (%, negative = inhibition) at 10uM": 2.77}
{"molecule": "O=C(/C=C/c1ccccc1)N(Cc1cccs1)C1CCS(=O)(=O)C1", "note": "(centres unmarked)", "hERG current change (%, negative = inhibition) at 10uM": -30.3}
{"molecule": "O=C(O)Cc1csc(-c2cccc(F)c2)n1", "hERG current change (%, negative = inhibition) at 10uM": 19.1}
{"molecule": "CCOC(=O)c1nc2cc3n(c(C)c-2c1C)C(C)C(CC)=C3C.Cl", "note": "(centres unmarked)", "hERG current change (%, negative = inhibition) at 10uM": -66.7}
{"molecule": "Cc1ccc2c(c1)nnn2C1CCN(S(=O)(=O)c2cccc(S(=O)(=O)N(C)C)c2)CC1", "hERG current change (%, negative = inhibition) at 10uM": -16.7}
{"molecule": "OCCCNc1ncnc2sc(-c3ccccc3)cc12", "hERG current change (%, negative = inhibition) at 10uM": 3.23}
{"molecule": "O=C(CSc1nnc(NC(=O)c2ccccc2C(=O)O)s1)Nc1ccccc1Cl", "hERG current change (%, negative = inhibition) at 10uM": 24}
{"molecule": "CCCN(CC(=O)Nc1ccc(F)c(F)c1F)C(=O)c1ccc(N2CCCC2=O)cc1", "hERG current change (%, negative = inhibition) at 10uM": -4.37}
{"molecule": "O=c1[nH]c(N2CCN(Cc3ccccc3)CC2)nc2c1CCC2", "hERG current change (%, negative = inhibition) at 10uM": 18.9}
{"molecule": "C=CCn1c(SCC(=O)Nc2ccc(N3CCOCC3)cc2)nc2ccccc2c1=O", "hERG current change (%, negative = inhibition) at 10uM": 3.75}
{"molecule": "COc1cc(CNCCCN2CCOCC2)ccc1OCC(=O)NC(C)(C)C.Cl", "hERG current change (%, negative = inhibition) at 10uM": 21}
{"molecule": "CC1(c2ccccc2)NC(=O)N(CC(=O)Nc2cc3c(cc2Br)OCCO3)C1=O", "note": "(centres unmarked)", "hERG current change (%, negative = inhibition) at 10uM": -8.6}
{"molecule": "Cc1cccc(NC(=S)N(CCCN2CCOCC2)C(C)c2cc3ccccc3o2)c1C", "note": "(centres unmarked)", "hERG current change (%, negative = inhibition) at 10uM": -20.9}
{"molecule": "c1c(CC2CCCC2)nnn1C[C@H]1CC[C@@H]([C@@H]2CC[C@H](Cn3cc(CC4CCCC4)nn3)O2)O1", "hERG current change (%, negative = inhibition) at 10uM": -57.6}
{"molecule": "O=C(O)c1ccc(-c2ccc(OS(=O)(=O)c3ccccc3F)cc2)cc1", "hERG current change (%, negative = inhibition) at 10uM": 9.84}
{"molecule": "COc1ccc2c(CC(=O)Nc3ncc(C)s3)coc2c1", "hERG current change (%, negative = inhibition) at 10uM": 5.72}
{"molecule": "COc1cccc(-c2c(C(=O)N/N=C/c3ccoc3)nnn2-c2nonc2N)c1", "hERG current change (%, negative = inhibition) at 10uM": -9.92}
{"molecule": "O=C(c1ccco1)N1CCN(C(=O)c2cc3cc([N+](=O)[O-])ccc3oc2=O)CC1", "hERG current change (%, negative = inhibition) at 10uM": -52.4}
{"molecule": "CC(CCc1ccc(O)cc1)N1CCC(Oc2ccc(C(=O)N3CCCC3)cc2)CC1", "note": "(centres unmarked)", "hERG current change (%, negative = inhibition) at 10uM": -55.7}
{"molecule": "O=C(Cc1ccccc1)N[C@H](c1ccccc1)P(=O)(O)CO", "hERG current change (%, negative = inhibition) at 10uM": 8.47}
{"molecule": "Cc1cc(C)nc(SCC(=O)N/N=C/c2ccc3c(c2)OCO3)n1", "hERG current change (%, negative = inhibition) at 10uM": 8.05}
{"molecule": "COc1ccc(N2CCN(CCCNC(=O)C(=O)c3c(C)[nH]c4ccccc34)CC2)cc1", "hERG current change (%, negative = inhibition) at 10uM": -53.3}
{"molecule": "CCOc1ccccc1NC(=O)N1CCC(c2nc3ccc(C)cc3[nH]2)CC1", "hERG current change (%, negative = inhibition) at 10uM": -55.5}
{"molecule": "COCCCNC(=O)c1cc(Sc2ccc(F)cc2)nc2ccccc12", "hERG current change (%, negative = inhibition) at 10uM": -26.9}
{"molecule": "COC(=O)c1ccc(COc2ccc(Cl)cc2)o1", "hERG current change (%, negative = inhibition) at 10uM": 2.11}
{"molecule": "CS(=O)(=O)Oc1ccc2c(c1)O/C(=C\\C=C\\c1ccccc1)C2=O", "hERG current change (%, negative = inhibition) at 10uM": 8.05}
{"molecule": "O=C(CCC(=O)N1CCOCC1)NCc1cccc(C(F)(F)F)c1", "hERG current change (%, negative = inhibition) at 10uM": -0.171}
{"molecule": "O=C1CCN(CCc2ccccc2)CCN1[C@H](COc1ccccc1)c1ccccc1", "hERG current change (%, negative = inhibition) at 10uM": -75.9}
{"molecule": "CC(NC(=O)c1ccccc1[N+](=O)[O-])C1CC2CCC1C2", "note": "(centres unmarked)", "hERG current change (%, negative = inhibition) at 10uM": 5.96}
{"molecule": "O=C(NCCc1ccccc1)/C(=C\\c1ccccc1)NC(=O)c1ccco1", "hERG current change (%, negative = inhibition) at 10uM": -21.4}
{"molecule": "Cc1ccc(-c2c[n+](Cc3cccc(Cl)c3)c3n2CCC3)cc1.[Br-]", "hERG current change (%, negative = inhibition) at 10uM": -57.7}
{"molecule": "CCc1ccc2nc(N(CCCN(C)C)C(=O)c3ccc(C(=O)c4ccccc4)cc3)sc2c1.Cl", "hERG current change (%, negative = inhibition) at 10uM": -12.5}
{"molecule": "COc1ccc(CN(CC(=O)NCc2ccccc2)C(=O)CCC(=O)Nc2cc(C)ccn2)cc1", "hERG current change (%, negative = inhibition) at 10uM": -17.2}
{"molecule": "COC(=O)C1CN(C(=O)C(C)Oc2cccc(C)c2C)c2ccccc2O1", "note": "(centres unmarked)", "hERG current change (%, negative = inhibition) at 10uM": -8.63}
{"molecule": "COc1ccc(CN2CCN(CC=C(C)C)C(CCO)C2)cc1Cn1cncn1", "note": "(centres unmarked)", "hERG current change (%, negative = inhibition) at 10uM": -0.719}
{"molecule": "Cn1c(SCC(=O)NC2CC2)nnc1-c1ccco1", "hERG current change (%, negative = inhibition) at 10uM": 9.16}
{"molecule": "Cc1cc(C)cc(OCCNC(=O)CCc2ccccc2)c1", "hERG current change (%, negative = inhibition) at 10uM": 4.83}
{"molecule": "Cc1ccc(-c2c[n+](CC(=O)Nc3nc(-c4ccccc4)cs3)c3n2CCC3)cc1.[Cl-]", "hERG current change (%, negative = inhibition) at 10uM": -54.9}
{"molecule": "Cc1ccc2nc(N3CCN(c4ccccc4)CC3)c(C=O)c(=O)n2c1", "hERG current change (%, negative = inhibition) at 10uM": 11.5}
{"molecule": "CCOc1ccc2nc(/N=C/c3nc(-c4ccccc4)oc3O)sc2c1", "hERG current change (%, negative = inhibition) at 10uM": 4.73}
